The entries come from a sample that favours hits as a whole.
PNC inhibitor = High Content Assay for Compounds that inhibit the Assembly of the Perinucleolar Compartment; PC3M PTB-GFP, PNC prevalence imaging, 16 h; stronger effect = lower value; activity change (PNC), negative = inhibition, % at 10 µM; hit rate 3.1% among 140,000; AID 2417, 2010;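 active means readout at or below -70, meaning at least 70% loss of cells showing the perinucleolar compartment, a nuclear body marking cancer cells; inconclusive means readout between -30 and a set limit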
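Read-out is percentage of cells bearing a perinucleolar compartment, from automated 20x imaging of fixed, Hoechst-stained PC3M PTB-GFP cells. Cells were seeded 4 h, then exposed 16 h to compound (23 nl of library stock) in duplicate plates.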
IMPase Li cell = qHTS Assay for Identifying the Cell-Membrane Permeable IMPase Inhibitors: Potentiation with Lithium. CHO-M1 cells, IP1 TR-FRET (IP-One), carbachol + lithium. Potency, µM (doses to about 59.4 µM), usual class: inhibitors. hit rate 0.35% among 210,000. AID 1457, 2008;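 further: IP1 builds up when IMPase is blocked and the TR-FRET signal falls; nearly all actives have a fitted effect of over 50% in size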
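CHO-M1, 2000 cells/well, 16–30 h culture; cpd + low Li+, 30 min 37C; lysis with d2-IP1/Eu-anti-IP1 Ab, 10 min RT; TR-FRET 665/620 ratio and 620 channel; AC50 via Hill.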
IMPase inh = qHTS Assay for Identifying the Cell-Membrane Permeable IMPase Inhibitors | inhibition (IP1 accumulation), % at 46.1 µM | Inositol monophosphatase 1 (Rattus norvegicus), P97697 | 120,000 tested, under 10 active | CHO-M1 cells, IP1 accumulation, HTRF TR-FRET ratio | AID 901, 2007; active means well fitted curve in the direction sought with a large enough effect in the signal ratio, not every such curve was filed as active; inconclusive means small, poorly fitted or top-dose-only effect, or a change in a side signal; inactive means no such curve, though single readings can be large or run the other way; the % refers to the signal ratio;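 further: cells stimulated with carbachol in lithium chloride buffer; higher means more IMPase inhibition seen as more IP1 and lower FRET ratio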
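Elevated IP1 in lysates lowers TR-FRET signal (665/620 ratio and 620 channel reported). Cells were CHO-M1, given carbachol (50 uM as added) plus 50mM LiCl, pH 7.4, 30 min, 37C; compounds titrated up to 46 uM; AC50 by Hill equation.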
12-hLO inh = qHTS Assay for Inhibitors of 12-hLO (12-human lipoxygenase) | Polyunsaturated fatty acid lipoxygenase ALOX12 (Homo sapiens), P18054 | purified 12-hLO, xylenol orange hydroperoxide absorbance | Potency, µM (series often up to 57.1 µM), usual class: inhibitors | hit rate 0.12% among 150,000 | AID 1452, 2008; further: nearly all actives have a fitted effect of over 55% in size
Target sequence (P18054 whole entry, looked up): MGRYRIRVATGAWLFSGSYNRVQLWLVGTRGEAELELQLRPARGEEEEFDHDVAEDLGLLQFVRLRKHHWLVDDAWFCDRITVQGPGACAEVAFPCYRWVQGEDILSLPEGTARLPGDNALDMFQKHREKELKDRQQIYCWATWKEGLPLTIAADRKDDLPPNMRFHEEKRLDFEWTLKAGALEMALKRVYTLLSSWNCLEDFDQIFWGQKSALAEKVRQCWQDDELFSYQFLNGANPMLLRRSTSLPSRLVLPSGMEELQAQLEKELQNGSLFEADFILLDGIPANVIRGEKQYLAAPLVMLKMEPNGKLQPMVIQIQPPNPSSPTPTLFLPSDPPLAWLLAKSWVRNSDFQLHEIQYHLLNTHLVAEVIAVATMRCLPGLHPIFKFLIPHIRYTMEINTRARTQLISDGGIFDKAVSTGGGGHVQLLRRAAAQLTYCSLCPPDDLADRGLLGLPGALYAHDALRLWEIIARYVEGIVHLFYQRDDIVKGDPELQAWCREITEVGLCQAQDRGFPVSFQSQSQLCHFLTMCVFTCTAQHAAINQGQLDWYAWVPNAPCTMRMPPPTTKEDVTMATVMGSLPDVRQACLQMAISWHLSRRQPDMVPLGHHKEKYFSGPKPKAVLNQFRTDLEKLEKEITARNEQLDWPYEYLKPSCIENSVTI
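Purified human 12hLO (150 nM final) was preincubated with compounds for 15 min at room temperature in 25 mM Hepes pH 7.0, 0.01% Triton X-100, then reacted with 40 uM arachidonic acid for 30 min. Hydroperoxide was detected with ferrous iron/xylenol orange.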
Each line names hits and unclear results; the compound was inactive in the other large screens. Unless noted, the call rests on the fitted dose curve; in most records, active means well fitted curve in the direction sought with a large enough effect; inconclusive means small, poorly fitted or top-dose-only effect, or another doubt; inactive means no such curve, though single readings can be large; an effect the other way counts as inactive or inconclusive.

COc1ccc(CCNC(=O)C2CCCN2C(=O)NC2CCCCC2)cc1OC (stereo unspecified)	none
CCCc1cc(=O)oc2c(CN3CCN(C)CC3)c(O)c(Cl)cc12	none (no result: IMPase Li cell)
CCc1nnc(NC(=O)c2ccc(Cl)c(S(=O)(=O)N3CCc4ccccc4C3)c2)s1	none (no result: IMPase inh)
O=C(c1ccc(C(F)(F)F)cc1)N1CCC(=O)N(C(COCc2ccccc2)Cc2ccccc2)CC1 (stereo unspecified)	none (no result: IMPase inh)
COc1cc2c(cc1O)CCC1C2CC[C@]2(C)[C@@H](O)CC[C@@H]12 (stereo partly specified)	none (no result: PNC inhibitor, IMPase inh, 12-hLO inh)
COc1ccc(S(=O)(=O)Nc2cc3c(cc2NCc2ccccc2)n(C)c(=O)n3C)cc1	none (no result: PNC inhibitor, IMPase Li cell, 12-hLO inh)
CCN(CC)S(=O)(=O)c1ccc(N2CCOCC2)c(NC(=O)Cc2cccc3ccccc23)c1	none (no result: IMPase inh)
Cc1ccc(NC(=O)c2ccc(CSc3nnc(C)s3)cc2)cc1	PNC inhibitor -100
O=C(O)CCCn1nc(C(F)(F)F)c2c1CCCCC2	PNC inhibitor -91.6
CC(C)OC(=O)CC(=O)CSc1nc(-c2ccc(F)cc2)cc(-c2ccccc2)c1C#N	none
CC(NC(=O)COc1ccccc1-c1ccccc1)c1ccccc1 (stereo unspecified)	none (no result: IMPase inh)
CCn1c(CNC(=O)c2cccs2)n[nH]c1=S	PNC inhibitor -109 (no result: IMPase inh)
CC(C)CC(=O)Nc1ccc(Nc2ccccc2)cc1	PNC inhibitor -100
Cc1nn(Cc2ccccc2Cl)c(C)c1N	none
Cc1nnc(SCC(=O)NCC2CCCO2)n1-c1ccccc1 (stereo unspecified)	PNC inhibitor -118
CCn1c(CSc2nc(C)cc(C)n2)nnc1SCC(=O)Nc1cccc2ccccc12	PNC inhibitor -107
Cc1cc(C(=O)OCC(=O)c2ccc(Br)s2)c(C)o1	none
O=C(COc1ccc(F)cc1)NNC(=O)c1cc2ccccc2oc1=O	PNC inhibitor -87.6 (no result: IMPase inh)
CN(C(=O)CCCOc1ccc2[nH]c(=O)ccc2c1)C1CCCCC1	none (no result: PNC inhibitor)
O=C(/C=C/Nc1ccc(Cc2ccc(N/C=C/C(=O)C(F)(F)F)cc2)cc1)C(F)(F)F	PNC inhibitor -85
Cc1ccc(NC(=O)CSc2nnc(-c3ccncc3)o2)cc1C	none (no result: PNC inhibitor, IMPase inh, 12-hLO inh)
CCOC(=O)c1nn(-c2cccc(C)c2)c2nc(-c3ccccc3)c(C#N)c(=O)n12	PNC inhibitor -117, IMPase Li cell 4µM, IMPase inh inconclusive
Nc1ncc(Br)cc1S(=O)(=O)NCCC(=O)N1CCN(c2ccccn2)CC1	PNC inhibitor -113 (no result: IMPase inh)
CCn1c(SCC(=O)O)nnc1-c1ccccc1	PNC inhibitor -96
COc1ccc(-c2nc3c(c4c2C[C@H](c2ccccc2)OC4)CN(C(=O)NCc2ccco2)CC3)c(C)c1	none (no result: PNC inhibitor, IMPase inh)
CCc1c(C#N)c(N)nc(SCC(=O)OCc2ccccc2)c1C#N	none
CCOc1ccc(CCNC(=O)C2CCN(S(=O)(=O)N3CCCCC3)CC2)cc1OCC	none (no result: IMPase inh)
COc1cc(C)nc(N2CCCC(C(=O)Nc3cccc(Cl)c3Cl)C2)n1 (stereo unspecified)	PNC inhibitor -87
Cc1cc(C(=O)NCCC2=CCCCC2)c(C)o1	PNC inhibitor -81
CCC(=O)N1CC23C=CC(CC2CC12CCCCC2)O3 (stereo unspecified)	PNC inhibitor -124
COc1ccc(CCCc2nnc(SCC(=O)Nc3ccc(Cl)cc3)o2)cc1	none (no result: PNC inhibitor, IMPase Li cell, 12-hLO inh)
O=C(NCCN1CCCCC1)c1ccc(-n2c(=O)c(=O)[nH]c3ccccc32)cc1	none (no result: PNC inhibitor, IMPase Li cell, IMPase inh)
COc1ccc(OC)c2[nH]c(=O)c(CCNC(C)=O)cc12	PNC inhibitor inconclusive
O=C(NCCc1ccccc1)C1CCN(C(=O)c2sccc2-n2cccc2)CC1	PNC inhibitor inconclusive
O=C(ON=C1CCN(S(=O)(=O)c2ccccc2)CC1)c1ccccc1	PNC inhibitor inconclusive
C=C(C)COc1ccc(-c2[nH]ncc2Oc2ccccc2OCC)c(O)c1	PNC inhibitor -117, 12-hLO inh inconclusive
CC(C)(C)c1nnc2sc(SC/C(O)=C(\C#N)c3nc4ccccc4[nH]3)nn2c1=O	PNC inhibitor -95, IMPase Li cell 13µM
CCn1c(=O)c(C(=O)Nc2ccccc2S(N)(=O)=O)c(O)c2ccccc21	none
CC(C)NC(=O)CSc1nc2ccccc2n1-c1ccccc1	none
Cc1cccc(OCC(=O)NNC(=O)c2cc3ccccc3oc2=O)c1	none
C=CCc1cccc2cc(C(=O)NC3=C(C#N)CCC3)c(=O)oc12	PNC inhibitor -124
N#CC1=C(N)SC(N)=C(C#N)C1c1ccc(C(F)(F)F)cc1	PNC inhibitor -127, IMPase Li cell inconclusive
COc1cc(C(=O)NNC(=O)NC2CCCCC2)cc(OC)c1OC	PNC inhibitor -120
Cc1cccc(C)c1NC(=S)NCCc1ccccn1	PNC inhibitor -105.2 (no result: IMPase inh)
CCNC(=S)N(Cc1cc2cccc(C)c2[nH]c1=O)C1CCCC1	PNC inhibitor -119
CNC(=O)CSc1nnc(-c2cc(C)cc(C)c2)o1	PNC inhibitor -103
CCCCc1cc(=O)oc2c(CN3CCCC3)c(O)c(Cl)cc12	IMPase Li cell 10µM, IMPase inh inconclusive
CCn1c(SCC(=O)Nc2oc(-c3ccccc3)c(-c3ccccc3)c2C#N)nnc1-c1cc(OC)cc(OC)c1	none
CS(=O)(=O)N1CCC2(CCCN(c3ncccn3)C2)CC1	none (no result: PNC inhibitor, IMPase inh)
CCC(Oc1ccccc1)C(=O)N1CCN(C(=O)C(CC)Oc2ccccc2)CC1 (stereo unspecified)	none
COc1cccc(OC)c1C(=O)N1CCN(S(=O)(=O)c2ccccc2)CC1	PNC inhibitor -99
CCNC(=O)[C@H]1O[C@@H](n2cnc3c(N)nc(NCCc4ccc(CCC(=O)O)cc4)nc32)[C@H](O)[C@H]1O	none (no result: PNC inhibitor, IMPase inh, 12-hLO inh)
N#Cc1nc(-c2ccco2)oc1NCCc1ccccc1	none
Cc1c2c(n3c(nc4ccccc43)c1C#N)N(c1ccccc1)CC2	PNC inhibitor -94.6 (no result: IMPase inh)
O=C(NNc1ccc([N+](=O)[O-])cc1)C1CC2CCCC(C1)C2=O (stereo unspecified)	PNC inhibitor -109
CCc1nnc(NC(=O)CSc2nc(-c3ccccc3)nc3ccccc23)s1	IMPase Li cell 10µM (no result: IMPase inh)
COc1cccc2c1C(=O)c1c(O)c3c(c(O)c1C2=O)C[C@@](O)(C(C)=O)C[C@@H]3O[C@H]1C[C@H](N)[C@H](O)[C@H](C)O1	PNC inhibitor -115
N#CC1=C2SCN(Cc3ccccc3)CN2C(=O)CC1c1ccc2c(c1)OCO2 (stereo unspecified)	none
COc1ccc(N=C2C(=Nc3ccc(OC)cc3)N(c3ccccc3)C(=S)N2C(=O)c2ccc(Cl)cc2)cc1	PNC inhibitor -100
CCOc1cc(NC(=S)NCC2CCCO2)c(OCC)cc1NC(=O)c1ccccc1C (stereo unspecified)	12-hLO inh inconclusive
O=C(CN1CCN(CC(=O)Nc2ccccc2C(F)(F)F)CC1)Nc1ccccc1F	PNC inhibitor inconclusive
O=c1oc2ccccc2c(O)c1/C=N/c1nc(-c2ccc(O)c(O)c2)cs1	none (no result: PNC inhibitor, IMPase inh)
